About 79,000 compounds went through this panel and 15% of them were active in at least one assay; those are over-represented in the sample as a whole. Unmarked numbers belong to inactive results. Calls of active or inactive are those of the source. No stated cut-off is given here; in the data, active means growth inhibition above about 70%; inactive means the rest.

The record followed here is PubChem BioAssay (NCI).

Assay [1] can be described thus: NCI Yeast Anticancer Drug Screen. Data for the rad50 strain (AID 155).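 Further: 0% = growth of vehicle-only cultures of the same strain.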 The note with it: S. cerevisiae rad50 strain growth inhibition; at 50.0 µM; hits give high values. In outline:
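Readout: growth inhibition relative to vehicle-treated cultures. Compound exposure was carried out in a genetically defined yeast strain deficient in DNA damage repair.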

Assay [2] is described as follows: NCI Yeast Anticancer Drug Screen. Data for the mec2-1 strain (AID 157). The note with it: S. cerevisiae mec2-1 strain, at 50.0 µM, hits give high values. Put shortly: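 Each compound was tested on mec2-1 yeast, a strain altered in DNA damage repair or cell cycle control. Growth inhibition is reported relative to vehicle.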
The nature of assay [3]: NCI Yeast Anticancer Drug Screen. Data for the sgs1 mgt1 strain (AID 161).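 Further: 0% = growth of cultures given vehicle only.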 The following applies: S. cerevisiae sgs1 mgt1 strain, at 50.0 µM, hits give high values. In outline:
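Genetically altered yeast, compound exposure, growth inhibition relative to vehicle.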

Assay [4] is described as follows: NCI Yeast Anticancer Drug Screen. Data for the cln2 rad14 strain (AID 165).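 Further: 0% = growth equal to vehicle treated cultures.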 The following applies: S. cerevisiae cln2 rad14 strain, at 50.0 µM, hits give high values. In outline: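 Test compounds were added to cln2 rad14 yeast cultures; inhibition of growth was then determined by comparison with vehicle treatment.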
A short description of assay [5]: NCI Yeast Anticancer Drug Screen. Data for the bub3 strain (AID 167). The note with it: S. cerevisiae bub3 mutant strain, at 50.0 µM, hits give high values. In outline: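 Readout: yeast growth inhibition, expressed relative to vehicle-only wells. The test organism is a mutant strain from a panel with lesions in DNA repair or checkpoint genes.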
The nature of assay [6]: NCI Yeast Anticancer Drug Screen. Data for the mlh1 rad18 strain (AID 175). The following applies: S. cerevisiae mlh1 rad18 strain growth inhibition; at 50.0 µM; hits give high values. Put shortly: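 Inhibition values reflect reduced growth of mutant yeast versus vehicle-treated controls following compound exposure; the mutations affect DNA damage repair.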

Take `NC(=O)c1nnsc1NC=O`: the growth inhibition in assay [1] was 15.2%; in assay [2] it was 7.95%; in assay [3] it was -40.7%; in assay [4], -0.2%; in assay [5], -26.1%; in assay [6], -29.8%.
On to `COc1cccc2cc(C(C)=O)c(=O)oc12`, for which the growth inhibition in assay [1] is 8.65%; in assay [2] it was -5.35%; in assay [3] it was 1.6%; in assay [4], 3%; in assay [5], 9.05%; in assay [6], 2.85%.
Take `CCC(C)(NC(N)=O)c1ccccc1` (stereo not given): the growth inhibition in assay [1] is -6.9%; in assay [2], 10.4%; in assay [3], -12.1%; in assay [4], -7.5%; in assay [5] it was -12.9%; in assay [6], -7.35%.
Take `N#CC1(C#N)C2(c3ccccc3)OC(c3ccccc3)(c3cc4ccccc4cc32)C1(C#N)C#N`: the growth inhibition in assay [1] is 1.75%; in assay [2] it was 20.1%; in assay [3] it was -4.1%; in assay [4], 14.1%; in assay [5] it was 8%; in assay [6], 29.1%.
On to `CCC1NC(=O)C(NC(=O)c2ncccc2O)C(C)OC(=O)C(c2ccccc2)NC(=O)C2CC(=O)CCN2C(=O)C(Cc2ccccc2)N(C)C(=O)C2CCCN2C1=O` (stereo not given), for which the growth inhibition was -6.9% in assay [1]; -32.6% in assay [2]; -29.1% in assay [3]; -17.4% in assay [4]; -6.45% in assay [5]; 0.3% in assay [6].
Take `C/C(=C\c1ccccc1)C(=O)C1C(c2ccccc2)CC(=O)C(C)C1c1ccccc1` (stereo not given): the growth inhibition in assay [1] is -3.65%; in assay [2], -11.7%; in assay [3], -27.3%; in assay [4] it was -36.5%; in assay [5], -0.5%; in assay [6], 2.35%.
As to `CN1CCN=C(C(=O)O)C=C1c1ccccc1O`, the growth inhibition in assay [1] is 28.9%; in assay [2], 26.7%; in assay [3], 26.7%; in assay [4] it was -28.2%; in assay [5], -2.4%; in assay [6], 11.9%.
With `C=CCCCCCCCCC(=O)OC`, the growth inhibition in assay [1] is -11.8%; in assay [2], -17.9%; in assay [3] it was 10.2%; in assay [4] it was -10.5%; in assay [5], -5.1%; in assay [6], -31.4%.
For `OC(c1cc(C2CCCCC2)nc2ccccc12)C1CCCCN1` (stereo not given), the growth inhibition in assay [1] was -13.1%; in assay [2], -0.85%; in assay [3] it was 8.85%; in assay [4], 2.6%; in assay [5], -5.7%; in assay [6], -12.7%.
For `COc1ccc(C2=Nc3c(nc(SC)[nH]c3=O)NC(c3ccccc3)C2)cc1` (stereo not given), the growth inhibition was 9.45% in assay [1]; 9.3% in assay [2]; 19.3% in assay [3]; 6.15% in assay [4]; 28.3% in assay [5]; -3.15% in assay [6].
Consider `CN(N=O)C(=O)NCCc1ccccc1`, for which the growth inhibition was 13.6% in assay [1]; -11.9% in assay [2]; 11.6% in assay [3]; -36.6% in assay [4]; -5.2% in assay [5]; 16.2% in assay [6].
With `CN(C)c1ccc(/C=C(/C(=O)O)c2csc(-c3nc(/C(=C\c4ccc(N(C)C)cc4)C(=O)O)cs3)n2)cc1`, the growth inhibition in assay [1] was 34.8%; in assay [2], 9.45%; in assay [3] it was 10.2%; in assay [4], -19.8%; in assay [5] it was 13.2%; in assay [6] it was 25.4%.
Consider `O=C(CC(=O)N(C(=O)/C=C\c1ccccc1)c1ccc(Cl)cc1)N1N=C(c2ccccc2)C(N=Nc2cccc([N+](=O)[O-])c2)C1=O` (stereo not given), for which the growth inhibition in assay [1] is 7.5%; in assay [2] it was 3.45%; in assay [3], 9.5%; in assay [4] it was 1.75%; in assay [5], 14.7%; in assay [6], 5.5%.
On to `CC(Nc1ccc(Cl)c(Cl)c1)C1CCOC1=O` (stereo not given), for which the growth inhibition was 85.5% (active) in assay [1]; 97% (active) in assay [2]; 94.8% (active) in assay [3]; 80% (active) in assay [4]; 94.8% (active) in assay [5]; 95.5% (active) in assay [6].
For `CCOc1ncc(C(O)c2ccc(F)cc2)c(OCC)n1` (stereo not given), the growth inhibition in assay [1] was 17.1%; in assay [2], -3.95%; in assay [3], 1.15%; in assay [4], -52.4%; in assay [5] it was 11.4%; in assay [6], 0.3%.
Take `CCCCCCCCC/C=C\C(=O)O`: the growth inhibition was 4.6% in assay [1]; -12.5% in assay [2]; 10.2% in assay [3]; -22.9% in assay [4]; -13.8% in assay [5]; 37% in assay [6].
Consider `O=[N+]([O-])c1ccc(-c2nc3ccncc3[nH]2)cc1`, for which the growth inhibition in assay [1] was -22.6%; in assay [2], -7.4%; in assay [3], -15.2%; in assay [4], -21.6%; in assay [5] it was -6.85%; in assay [6], -12.6%.
Consider `COc1ccc(NC(=O)CCc2cc(C(C)(C)C)n[nH]2)cc1`, for which the growth inhibition in assay [1] is -22.1%; in assay [2] it was -15.8%; in assay [3] it was -3.8%; in assay [4], 12.6%; in assay [5] it was -16.7%; in assay [6], -8.5%.
As for `COc1ccc(C2(C=O)CN(C)CN2)cc1` (stereo not given), the growth inhibition was -7.2% in assay [1]; -3.95% in assay [2]; -14.7% in assay [3]; -21.2% in assay [4]; -13.8% in assay [5]; -7.2% in assay [6].
With `[N-]=[N+]=Nc1ccc(-c2nc(N)nc(N)n2)cc1`, the growth inhibition in assay [1] is 11.8%; in assay [2], 0.35%; in assay [3] it was -2.55%; in assay [4] it was -4.75%; in assay [5], 6.9%; in assay [6], 15.2%.
